Experiment [1] in a line: inhibitors of TNFa-induced NFkB p65 translocation, primary screen, imaging, HUVEC, MLSMR starter and 10KST1 sets (AID 438;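 active means inhibition above 20% together with a positive visual image hit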;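 further: compound added about 3h40 before a 20 min TNFalpha stimulation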;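 on inhibition: signal is the nuclear over cytoplasmic p65 intensity ratio per well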). The conditions noted are these: HUVEC TNFa-induced p65 nuclear translocation; cell count: measured here: nuclei count (cytotoxicity indicator), at 2.08 µM unless noted; inhibition: at 2 µM, stronger effect = higher value unless noted.
Experiment [2] in a line: endothelial E-selectin expression blockers – imaging, HUVEC, immunofluorescence, MLSMR starter and 10KST1 sets, primary screen (AID 487;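 active means visually confirmed hit in the image check and inhibition above 20%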;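 on inhibition: signal is fraction of cell area covered by stained E-selectin grains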;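 on nuclei count: 100% = median nuclei count of all wells on the same plate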). To be noted: HUVEC TNFalpha-induced E-selectin immunofluorescence imaging, at 2 µM; inhibition: stronger effect = higher value; nuclei count: measured here: cell number, toxicity.
Experiment [3] is described as follows: Primary imaging screen for DUSP6 inhibitors that restore phospho-Erk in transfected HeLa cells, chemical complementation (AID 609;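 active means compounds giving at least 50% inhibition in the cell-based MKP-3 phosphatase rescue imaging test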;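 on inhibition: phospho-Erk level distribution per well compared with pooled transfected vehicle control wells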). To be noted: HeLa MKP-3 transfected, phospho-Erk imaging KS statistic, at 10 µM.
Experiment [4] has as its target Dual specificity protein phosphatase 6 (Homo sapiens) (UniProt Q16828). The experiment is described as above. To be noted: HeLa MKP-3 transfected, phospho-Erk imaging KS statistic, at 10 µM, stronger effect = higher value.
In experiment [5] the target is Voltage-gated potassium channel subunit beta-2 (Rattus norvegicus) (UniProt P62483). Description: inhibitors of rat Kvbeta2 reductase activity – biochemical, NADPH fluorescence, primary screen (AID 622;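 active means fluorescence slope higher than the sample average by over 3 SD, cut at about -0.22 in these data, passing the limit was not always enough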;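 further: slope of raw intensity against log time taken from 70 to 1610 s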). To be noted: recombinant KvBeta, 4-cyanobenzaldehyde reduction, at 10 µM, stronger effect = higher value.
The target is the same in experiment [6]. Briefly: enhancers of rat Kvbeta2 NADPH turnover – biochemical, NADPH fluorescence, primary screen (AID 623).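 Further: fluorescence intensity change per second fitted from 20 to 320 s.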 To be noted: Recombinant KvBeta, NADPH fluorescence decrease slope, 10 min; at 10 µM; stronger effect = lower value.
For experiment [7], the target named is Alpha-2C adrenergic receptor (Homo sapiens) (UniProt P18825). Description: compounds altering alpha2C-coupled GIRK flux – cell-based, HEK293 alpha2C/GIRK1/2, thallium flux, primary screen (AID 624;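 active means fluorescence slope after compound addition differing from the mean of all screened samples at 99.7% confidence, in either direction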;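 further: slope of fluorescence ratio to pre-addition baseline per second over 15 to 24 s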). To be noted: thallium flux BTC fluorescence, at 10 µM, actives lie on both sides.
A short description of experiment [8]: inhibitors of larval lipid processing in zebrafish, primary screen, whole organism, PED6 fluorescence, gall bladder and intestine (AID 686;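 active means a full or partial loss of lipid-probe fluorescence in the fish gall bladder, intestine or both, judged by eye; inactive means no fluorescence loss, or compound toxic to the fish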;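 further: larvae 5 to 7 days old with five fish per well; signal comes from phospholipase A2 cleavage of quenched PED6 carried via bile; overnight exposure to compound and PED6 before scoring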). The conditions noted are these: Zebrafish larvae PED6 lipid processing, fluorescence scoring.
The nature of experiment [9]: loss of swimming-algae plug formation – whole organism, Chlamydomonas reinhardtii, WT vs cilia-less mutant, absorbance, 96-well, primary screen (AID 463189;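 active means inhibition at or above 50% relative to wild type and mutant plate controls; inactive means inhibition below 50%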;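 further: 0% = wild type cc124 cells in DMSO and 100% = ciliumless bld1 mutant cells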). The conditions noted are these: Chlamydomonas reinhardtii gravitaxis, OD600 absorbance, 2 days; at 10 µM; stronger effect = higher value.
The mark [10] stands for this setting: measured here: cell density z-score.
Setting [11] is: measured here: nuclear c-Myc green intensity z-score.
[12] abbreviates: measured here: nuclear pErk red intensity z-score, stronger effect = higher value.

Activity calls are given as the source filed them.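 How the source made its calls, unless noted: active means NADPH fluorescence slope more negative than the mean of all samples by about 3 SD, 99.7% confidence; inactive means the rest.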

Chain of Dual specificity protein phosphatase 6 (Homo sapiens) (Q16828 whole entry, looked up): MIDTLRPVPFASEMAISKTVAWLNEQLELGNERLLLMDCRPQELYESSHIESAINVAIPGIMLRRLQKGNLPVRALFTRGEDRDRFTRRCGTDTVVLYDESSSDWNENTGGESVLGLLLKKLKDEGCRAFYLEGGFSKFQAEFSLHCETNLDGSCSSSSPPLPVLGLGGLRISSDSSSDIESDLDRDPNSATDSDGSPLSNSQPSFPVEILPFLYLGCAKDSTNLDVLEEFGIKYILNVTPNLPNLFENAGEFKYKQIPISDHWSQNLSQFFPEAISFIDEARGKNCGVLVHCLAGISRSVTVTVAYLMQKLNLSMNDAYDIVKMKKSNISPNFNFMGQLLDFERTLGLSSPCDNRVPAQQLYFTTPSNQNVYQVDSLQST
Chain of Voltage-gated potassium channel subunit beta-2 (Rattus norvegicus) (P62483 whole entry, looked up): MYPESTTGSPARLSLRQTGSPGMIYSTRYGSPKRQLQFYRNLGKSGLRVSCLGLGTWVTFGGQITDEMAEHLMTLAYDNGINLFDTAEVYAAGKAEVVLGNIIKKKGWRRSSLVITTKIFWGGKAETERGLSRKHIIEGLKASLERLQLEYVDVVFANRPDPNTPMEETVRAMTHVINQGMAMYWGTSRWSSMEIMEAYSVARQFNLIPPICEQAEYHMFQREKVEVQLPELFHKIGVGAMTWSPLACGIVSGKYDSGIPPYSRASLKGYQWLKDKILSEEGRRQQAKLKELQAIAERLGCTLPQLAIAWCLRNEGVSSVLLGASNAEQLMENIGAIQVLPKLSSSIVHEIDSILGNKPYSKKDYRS
Chain of Alpha-2C adrenergic receptor (Homo sapiens) (P18825 whole entry, looked up): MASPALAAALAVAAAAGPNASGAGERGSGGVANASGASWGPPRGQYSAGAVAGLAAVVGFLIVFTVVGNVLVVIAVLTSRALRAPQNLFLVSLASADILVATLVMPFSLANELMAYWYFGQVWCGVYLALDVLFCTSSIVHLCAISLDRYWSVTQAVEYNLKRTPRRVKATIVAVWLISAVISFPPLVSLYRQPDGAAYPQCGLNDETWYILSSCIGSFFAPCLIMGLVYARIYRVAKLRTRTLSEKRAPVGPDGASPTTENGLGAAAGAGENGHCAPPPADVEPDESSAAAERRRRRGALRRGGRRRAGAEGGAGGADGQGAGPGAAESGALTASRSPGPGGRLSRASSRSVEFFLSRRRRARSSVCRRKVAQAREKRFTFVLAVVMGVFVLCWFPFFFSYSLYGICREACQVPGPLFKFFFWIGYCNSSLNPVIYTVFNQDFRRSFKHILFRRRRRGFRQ

As usually defined, the inhibition is the change of the read-out against control, counted positive when it falls. `O=c1[nH]c(=O)n(C2CCCCC2)c(O)c1C=NCCCn1ccnc1` came in with a cell count in [1] of 684. The inhibition in experiment [1] is -20.4% (inactive); in experiment [2] it was -84.3% (inactive); in experiment [4], 6.04% (inactive); in experiment [9] it was 0.521% (inactive). Further, in [2], the nuclei count turned out to be 153%. The z-score in experiment [3] (setting [10]) is 1.04; in experiment [3] (setting [11]) it was -1.34; in [3] (setting [12]) it was -0.814. The fluorescence slope in experiment [5] was -0.428 (inactive). In addition, in [6], the NADPH fluorescence slope is 6.8e-06 (inactive). The slope in experiment [7] is 0.00637 (inactive). In [8], the compound was classed as inactive.
`Cn1c(O)c(C=NC2CCN(Cc3ccccc3)CC2)c(=O)n(C)c1=O` showed a cell count in experiment [1] of 440. Also, the inhibition in experiment [1] is 1% (inactive); in experiment [2] it was -22.6% (inactive); in experiment [4] it was 4.25% (inactive); in experiment [9], 0.967% (inactive). The same compound gave a nuclei count in [2] of 136%. Moreover, the results for the z-score in [3] (setting [10]), in experiment [3] (setting [11]) and in experiment [3] (setting [12]) were 0.0201, 1.2 and 0.0643, respectively. Also, the fluorescence slope in experiment [5] was -0.401 (inactive). Moreover, the NADPH fluorescence slope in experiment [6] is -1.9e-05 (inactive). Also, in experiment [7], the slope is 0.00599 (inactive). Besides, the compound was classed as inactive in experiment [8].
`O=C(Nc1ccncc1)c1c(O)c2ccccc2n(Cc2ccccc2)c1=O`: the cell count in experiment [1] is 544. For the same compound, the inhibition is -4.5% [at 2 µM, stronger effect = higher value, 0% TNFa-plus-vehicle, 100% no-TNFa wells] (inactive) in experiment [1]; -23.1% (inactive) in experiment [2]; 10.5% [cells stimulated with TPA for 15 min] (inactive) in [4]; 30.8% (inactive) in experiment [9]. In experiment [2], this compound gave a nuclei count of 145%. Besides, the z-score in experiment [3] (measured here: cell density z-score, cells stimulated with TPA for 15 min) was -0.126; in [3] (measured here: nuclear c-Myc green intensity z-score, cells stimulated with TPA for 15 min), -1.62; in [3] (measured here: nuclear pErk red intensity z-score, stronger effect = higher value, cells stimulated with TPA for 15 min), -0.473. For the same compound, the fluorescence slope in experiment [5] is -0.32 (inactive). Further, in experiment [6], the NADPH fluorescence slope is 2.5e-05 (inactive). Also, the slope in [7] is 0.00467 (inactive). Besides, in [8], the outcome was “inactive [screened at 20 µM (by protocol)]”.
In experiment [1], `O=c1[nH]c(=O)n(Cc2ccccc2)c(O)c1C=NCCN1CCNCC1` displayed a cell count of 548. Also, the inhibition is -7.6% (inactive) in experiment [1], -71.4% (inactive) in experiment [2], 7.93% (inactive) in experiment [4] and -6.44% (inactive) in experiment [9]. Besides, the nuclei count in experiment [2] was 125%. Moreover, the z-score in experiment [3] (setting [10]) was -0.72; in [3] (setting [11]) it was 0.623; in experiment [3] (setting [12]) it was -0.0503. Further, the fluorescence slope in experiment [5] is -0.51 (inactive). In experiment [6], the NADPH fluorescence slope is -3.8e-05 (inactive). For the same compound, the slope in experiment [7] was 0.00654 (inactive). Also, in experiment [8], the result was inactive.
The compound `CN1CC=C2C(C#N)=C(N)C(C#N)(C#N)C(c3ccncc3)C2C1` (stereo not drawn) showed a cell count in experiment [1] of 568. In addition, the inhibition is -17% (inactive) in experiment [1], 30.3% (inactive) in experiment [2], 67.6% (inactive) in experiment [4] and 11.3% (inactive) in experiment [9]. Besides, in experiment [2], the nuclei count came out at 179%. Besides, the z-score in [3] (setting [10]) was -0.865; in [3] (setting [11]) it was 3.38; in [3] (setting [12]) it was -0.482. In addition, in experiment [5], the fluorescence slope was -0.392 (inactive). Further, in experiment [6], the NADPH fluorescence slope was -5.3e-05 (inactive). Also, in experiment [7], the slope was 0.00203 (inactive). Moreover, the compound was classed as inactive in experiment [8].
With `CCCc1nc2ccccc2c(=O)n1-c1ccccc1OC`, the cell count in experiment [1] was 587. The inhibition was -5.2% (inactive) in experiment [1], -140% (inactive) in [2], -4.78% (inactive) in [4] and -2.29% (inactive) in [9]. In addition, the nuclei count in [2] came out at 134%. Further, the z-score in [3] (setting [10]) is -0.589; in experiment [3] (setting [11]) it was -0.508; in experiment [3] (setting [12]), -0.325. Besides, the fluorescence slope in experiment [5] was -0.375 (inactive). In addition, the NADPH fluorescence slope in experiment [6] was -2e-05 (inactive). The slope in [7] was 0.00541 (inactive). For the same compound, the outcome in [8] was inactive.

(Values after PubChem BioAssay.)
